# Experimental data as given in PubChem BioAssay AID623980 (National Center for Advancing Translational Sciences (NCATS), 2012).
# The list shows a part of the results. Calls of active or inactive are those of the source. The call rests on the fitted dose curve; in most records, active means well fitted curve in the direction sought with a large enough effect; inactive means no such curve, though single readings can be large or run the other way.
# Test: qHTS for Inhibitors of mutant isocitrate dehydrogenase 1 (IDH1): Cherrypicks Autofluorescence Interference
# Conditions: Resorufin detection reagent fluorescence interference, cell-free; series mostly up to 51.2 µM
# Source text: Readout Interference Assay for Inhibitors of IDH1 R132H and WT IDH1 Malignant glioblastomas (WHO grade IV), including primary and secondary glioblastomas, are among the most lethal with a median survival of one year, and unfortunately they are also the most prevalent type of brain tumors. By and large the standard of care of gliomas remains the use of the oral alkylating agent temozolomide and radiotherapy following surgical tumor resection. There is an urgent unmet medical need for novel therapeutics for gliomas. IDH mutations occur in up to 70% of grade II-IV secondary glioblastomas, and IDH1 R132H is the most prevalent mutation. […] Wild-type (WT) IDH1 catalyzes the conversion of isocitrate to a-ketoglutarate with the concomitant reduction of NADP+ to NADPH. In contrast, IDH1 R132H catalyzes the conversion of -ketoglutarate to 2-hydroxyglutarate (2-HG) with the concomitant oxidation of NADPH to NADP+ [5]. Recently, a second significant advancement for the field was the finding that IDH is an oncogene, and that its metabolic product 2-HG may contribute to the pathogenesis of IDH-mutated cancers. […] Although this link to cancer is tantalizing, the direct evidence of how 2-HG drives pathogenesis of gliomas and AML remains a subject of further research. The goal of this detection interference assay is to identify whether the potential small-molecule inhibitors of IDH1 R132H or WT IDH1 confound the fluorescence readout by interfering with the detection reagent. Inhibition of the detection reagent would lead to a decrease in observed fluorescence of the product resorufin relative to the DMSO control. Compounds were screened as concentration-titration series that ranged from 76 uM to 0.15 uM. NIH Molecular Libraries Probe Production Network [MLPCN] NIH Chemical Genomics Center [NCGC] MLSCN Grant: R03 DA032129 PI Name: Dr. Lenny Dang
# Detection reagent buffer was dispensed into black, solid 1536-well plates at 9 microL/well in 20 mM Tris buffer, pH 7.5, containing final concentrations of 10 mM MgCl2, 20 mM NaCl, 0.05% BSA, 2 mM beta-ME, 0.008 mM NADPH, 1 mM alpha-ketoglutarate, and 0.008 mM resorufin. Then, 23 nL of compounds or DMSO were delivered to each well using a pin tool. The fluorescence intensity was monitored on an Envision plate reader at 590 nm (Ex 540, Em 590, bodipy mirror, 10 flashes). The %Activity was determined from the corrected fluorescence values. Resorufin at 0x was included to normalize %Activity of identified inhibitors; 0x resorufin values corresponded to 100%Activity (full inhibition), while 1x resorufin values were used to normalize 0%Activity (no inhibition). Concentration-response curves were fitted to the signals arising from the resulting fluorescence. The concentration-response curves were then classified based on curve quality (r2), response magnitude and degree of measured activity, and compounds were subsequently categorized based on their curve class. […] Keywords: Isocitrate dehydrogenase, IDH1, IDH1 R132H, 2-HG, 2-hydroxyglutarate, AML, glioma, MLSMR, MLPCN, NIH Roadmap, qHTS, NCGC
row,SMILES,outcome
1,Cc1ccc2nc(N3C(=O)C(O)=C(C(=O)c4ccco4)C3c3cccc(O)c3)sc2c1 (centres undefined),inactive
2,COc1cc(/C=C2/SC(=S)N(Cc3ccccc3)C2=O)cc(OC)c1O,inactive
3,COc1cc2c(-c3ccc4c(c3)OCO4)c(-c3ccsc3)oc(=O)c2cc1OC,inactive
4,Cc1ccc(Nc2nc(CSc3nnc(-c4ccncc4)n3-c3ccccc3C)cs2)cc1,inactive
5,COc1ccc(Cl)cc1-n1c(=S)sc2c(=O)n(-c3ccc(F)cc3)c(SCC(=O)O)nc21,inactive
6,Cc1ccc(-c2nn(-c3ccccc3)cc2/C=C2\SC(=S)N(CCCCCC(=O)O)C2=O)o1,inactive
7,CCOC(=O)c1ccc(N2C(=O)c3n[nH]c(-c4ccco4)c3C2c2ccc(O)cc2)cc1 (centres undefined),inactive
8,Cc1nc(-c2ccc(Cl)cc2)sc1C(=O)CBr,inactive
9,CCCCOc1ccc(CN2C(=O)C(=O)c3cc(Br)cc(C)c32)cc1OC,inactive
10,COc1ccc(C(CCN(Cc2ccc(OC)c(OC)c2)C(=O)CCl)c2ccccc2)cc1 (centres undefined),inactive
11,COc1ccc(/C=C2/SC(=O)N(CCCCCC(=O)Nc3ccccc3C(=O)O)C2=S)cc1,inactive
12,O=C(NC(Nc1nc2ccc([N+](=O)[O-])cc2s1)(C(F)(F)F)C(F)(F)F)c1ccccc1,inactive
13,C(=N/Nc1cc(N2CCOCC2)nc(N2CCOCC2)n1)/c1ccccc1,inactive
14,O=C1c2cccc3cccc(c23)C(=O)N1CCCCCc1n[nH]c(=S)o1,inactive
15,COc1ccc(/C=N/Nc2cc(N3CCOCC3)nc(C)n2)c(OC)c1,inactive
16,CCSc1nc2sc3c(c2c(=O)n1-c1ccc(C)cc1)CCN(C)C3,inactive
17,CCCNc1ncnc2c1c(-c1ccccc1)cn2-c1ccc(OCC)cc1,inactive

row,SMILES,outcome
1,N#CC1=C(N)C(C#N)(C#N)[C@H](c2ccsc2)[C@H]2COCC=C12,inactive
2,COC(=O)c1ccc(-c2c(-c3ccccc3)ncc3cc(OC)c(OC)cc23)cc1,inactive
3,CC(C)Nc1nc(N(c2ccccc2)c2ccccc2)nc(-n2ccnc2)n1,inactive
4,COC(=O)c1cccc(N(C(=O)c2ccco2)C(C(=O)NC2CCCC2)c2ccco2)c1 (centres undefined),inactive
5,COc1cc(/C=C2/C(=O)ON=C2C)ccc1OCc1ccccc1F,inactive
6,CCCOc1ccc(C2c3c(-c4ccccc4O)n[nH]c3C(=O)N2Cc2cccnc2)cc1 (centres undefined),inactive
7,CC(C)(C)c1ccc(S(=O)(=O)Nc2ccc(O)c(Sc3nc4ccccc4s3)c2)cc1,inactive
8,COc1ccc(C(C(=O)NC2CCCCC2)N(C(=O)c2snc(C(N)=O)c2N)c2ccccc2OC)cc1 (centres undefined),inactive
9,Cc1cccc(N(C(=O)Cc2cccs2)C(C(=O)NC2CCCC2)c2ccsc2)c1 (centres undefined),inactive
10,CCC(C)(C)NC(=O)C(c1cccn1C)N(Cc1ccc(C)cc1)C(=O)Cn1nnc2ccccc21 (centres undefined),inactive
11,Cn1c(COc2ccc(Cl)cc2)nc2ccccc2c1=O,inactive
12,CCCc1[nH]nc2c1C(c1ccc(OC)c(Cn3nc(C)c(Br)c3C)c1)C(C#N)=C(N)O2 (centres undefined),inactive
13,CCOC(=O)c1oc2c(CN3CCN(CCO)CC3)c(O)c(CC)cc2c(=O)c1-c1nc2ccccc2s1,inactive
14,CC(C)N(C(=O)CSc1nc(COc2ccccc2)nc2ccccc12)C(C)C,inactive
15,CCCc1nc2c(c(=O)c3ccccc3n2C)c(=O)n1C1CCCCCC1,inactive
16,CCCCC(=O)NC(c1ccc(OC)c(OC)c1)c1ccc2cccnc2c1O (centres undefined),inactive
17,Cc1nc(C)c(C(=O)N(c2ccc(C)c(C)c2)C(C(=O)NCc2ccco2)c2ccccc2)s1 (centres undefined),inactive
